An excerpt weighted towards active compounds, which were near 4.6% of everything screened.
TRHR PAM: allosteric enhancers of human TRH receptor. TRHR cells, fluo-8 calcium fluorescence, EC20 TRH enhancement. enhancement, % at 2 µM. 360,000 compounds, 0.66% hits; in the data active means enhancement above about 30%; further: 0% is about no effect
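TRHR-expressing cells loaded with fluo-8 calcium dye were read kinetically (ex 480/em 530) during compound addition, then stimulated with an EC20 of TRH (10 nM final). Enhancement of the Gq-mediated intracellular calcium response was scored.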
D1 agonist: human D1 receptor agonism. activation, % at 2 µM. P21728. AID 504660. 360,000 compounds, 1% hits. HEK293 T-REx D1 cells, calcium flux, agonist mode; further: 0% is about no effect
Target sequence (P21728 whole entry, looked up): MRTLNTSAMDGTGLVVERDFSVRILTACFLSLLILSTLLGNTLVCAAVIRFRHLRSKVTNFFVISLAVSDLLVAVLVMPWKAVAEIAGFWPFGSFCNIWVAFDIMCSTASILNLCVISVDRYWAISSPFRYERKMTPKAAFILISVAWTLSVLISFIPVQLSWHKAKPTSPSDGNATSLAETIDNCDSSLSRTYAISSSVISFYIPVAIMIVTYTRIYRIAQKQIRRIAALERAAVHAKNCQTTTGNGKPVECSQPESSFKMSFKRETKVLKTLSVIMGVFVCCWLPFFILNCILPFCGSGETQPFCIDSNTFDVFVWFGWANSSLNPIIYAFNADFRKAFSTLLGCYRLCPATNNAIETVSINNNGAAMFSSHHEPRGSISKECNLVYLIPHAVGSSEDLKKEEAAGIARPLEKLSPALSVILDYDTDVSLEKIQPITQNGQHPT
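Agonism was scored from calcium flux recorded over 180 s (1 read/s) after pintool compound addition, following a 10-cycle baseline. Cells were inducible force-coupled HEK293 TREx D1, plated overnight at 30 C and loaded with no-wash calcium dye.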
TRHR ag: TRH receptor (human) agonism; TRHR cells, calcium flux fluo-8, FDSS agonist mode; activation, % at 2 µM; AID 493084; P34981; 360,000 compounds, 0.18% hits; further: 0% is about no effect
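Agonist-mode FDSS calcium read (Ex 480/Em 530, 1 s cycles) in 1536-well TRHR cells with fluo-8 dye, after 10-cycle baseline and 23 nL compound addition; TRH at EC20 (10 nM final) added afterwards for the enhancer phase.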
D1 potentiator: human D1 dopamine receptor positive modulation | HEK293 TREx D1 cells, calcium flux, dopamine EC20 potentiation | potentiation, % at 10 µM | 360,000 compounds, 0.036% hits | P21728; in the data active means potentiation above about 30%; further: 0% is about no effect
D1 antagonist: human D1 dopamine receptor antagonism | HEK293 TREx D1 cells, calcium flux, dopamine EC80; active compounds read low | activity change, negative = inhibition, % at 10 µM | 360,000 compounds, 3.2% hits; in the data active means activity change below about -30%; further: on the % scale 0 is the no-effect control and ±100 the full control effect
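Antagonism measured as reduced calcium response to an EC80 dopamine addition following 180 s compound pre-read; cells were inducible HEK293 Trex D1 plated overnight at 30 C, read kinetically at 1 cycle/sec.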
Starred values were filed as active, the others as inactive. Unless noted, no stated cut-off is given here; in the data, active means activation above about 30%; inactive means the rest.

SMILES | TRHR PAM | D1 agonist | TRHR ag | D1 potentiator | D1 antagonist
CC(=O)c1ccc(OCc2cc(C(=O)N3CCCCCCC3)no2)cc1 | -1 | 27 | 0 | -5 | -38*
Cc1ccc(C(=O)N/C(=C\c2cccc([N+](=O)[O-])c2)C(=O)OCN2C(=O)c3ccccc3C2=O)cc1 | -1 | 5 | -2 | 0 | -48*
O=C(CN1C(=O)S/C(=C\c2ccccn2)C1=O)Nc1ccccc1 | 0 | 2 | 0 | -4 | -2
Cc1ccc(S(=O)(=O)c2[nH]c(-c3ccccc3)nc2SC(C)C(=O)O)cc1 (stereo not given) | 2 | 0 | 0 | 0 | 8
COc1ccc(NC(=O)CN(C)C(=O)COc2ccccc2Cc2ccccc2)cc1 | -1 | 5 | 0 | -4 | -11
COc1ccc(NC(=O)c2sc3nc4c(c(-c5ccc(OC)cc5)c3c2N)C(=O)CC(C)(C)C4)cc1 | 3 | 12 | 0 | -4 | -36*
COc1ccccc1CN(C)C(=O)c1ccc(COc2ccccc2)cc1 | -12 | 11 | -1 | -4 | -4
CCc1nnc(SCc2ccc(F)cc2Cl)c2cc3sc(C)cc3n12 | 0 | 3 | 1 | -4 | 7
O=C(NCCCN1CCOCC1)c1ccc(CS(=O)(=O)Cc2ccccc2Cl)o1 | -1 | 2 | -1 | 1 | -45*
CCc1cccc(NC(=O)CN2CCCN(Cc3cccc(C)c3)S2(=O)=O)c1 | 4 | 5 | -1 | 1 | -1
Cc1ccc(NC(=O)CNCC2CCCCC2)cc1S(=O)(=O)N(C)C | 1 | 5 | 0 | -4 | -8
O=[N+]([O-])c1ccc(NC(=S)NCCc2ccc(Cl)cc2)cc1 | -11 | 15 | 2 | -12 | -23
Nc1c(C(=O)Nc2ccc(OC(F)(F)F)cc2)nnn1Cc1ccccc1 | -3 | 0 | 0 | 0 | 24
CCOC(=O)c1c(CSC(=N)N)n(C)c2cc(Br)c(OC(C)=O)cc12 | 3 | 2 | 0 | -11 | 6
CCOc1ccc(N=C2NC(=O)C(CC(=O)Nc3ccccc3)S2)cc1 (stereo not given) | 0 | 1 | 0 | -3 | -3
CCN(CC)c1ccc(-c2nc(-c3ccco3)no2)cc1[N+](=O)[O-] | -4 | 4 | 0 | 4 | -10
Cc1ccn2c(-c3csc(NCc4ccccc4)n3)c(C)nc2c1 | -5 | 8 | 0 | -17 | -33*
NS(=O)(=O)c1ccc(CCNC(=O)CNCCc2ccccc2)cc1 | -4 | 1 | -1 | -6 | 16
N#Cc1sc2nc(-c3cccs3)cc(-c3ccccc3)c2c1N | 7 | -1 | 0 | 0 | 1
Cc1ccc2nc(/C(C#N)=C/c3ccc(-c4cccc([N+](=O)[O-])c4)o3)[nH]c2c1 | 1 | 47* | -1 | -3 | 1
COc1ccc(S(=O)(=O)N(Cc2cc3cc(C)ccc3[nH]c2=O)CC2CCCO2)cc1 (stereo not given) | -2 | 0 | 0 | 12 | -5
COc1nnc(-c2ccc(C)c(S(=O)(=O)NC(C)C)c2)c2ccccc12 | 0 | 5 | -1 | 6 | 4
O=C(/C=C/c1ccc(Cl)cc1Cl)NCCSCc1ccccc1 | -3 | 6 | 2 | -10 | -46*
COc1cc(NC(=O)c2ccc(F)cc2)ccc1NC(=O)c1cc2ccccc2o1 | 6 | 1 | 0 | -9 | -33*
CCCN1CC=C2C(C#N)=C(N)C(C#N)(C#N)C(c3cccc(OC)c3OC)C2C1 (stereo not given) | 4 | 34* | 7 | 0 | -3
SMILES | TRHR PAM | D1 agonist | TRHR ag | D1 potentiator | D1 antagonist
CCOC(=O)c1c(Oc2ccc(C(C)=O)cc2)nnc(-c2ccccc2)c1-c1ccccc1 | -4 | 6 | 0 | -2 | 34
Cc1nc2ccc(NC(=O)c3cccc(S(=O)(=O)N(C)c4ccccc4)c3)cc2s1 | 4 | 13 | 0 | -7 | -2
COc1cc(CCCN2C(=O)C(=O)NC[C@@H]2c2ccccc2)cc(OC)c1OC | 5 | 1 | 0 | -5 | -1
CCOc1ccc(OCC)c(NC(=O)Cn2nc(CC)n3c(cc4sccc43)c2=O)c1 | 0 | 1 | 1 | -5 | -6
Cc1cc(C)c(-c2cc(C(=O)Nc3cc(C)ccc3C)[nH]n2)c(O)c1 | 33* | 4 | 0 | 0 | -23
CCOc1ccc(-c2cccc(NS(=O)(=O)c3ccccc3C(F)(F)F)c2)nn1 | 4 | 1 | -1 | -2 | -6
COc1ccc(OCC(=O)NNC(=O)Nc2cccc(Cl)c2)cc1 | 34* | 0 | 1 | 2 | 1
COc1ccccc1C(=O)N1CCC(c2noc(-c3ccc(S(=O)(=O)N4CCCC4)cc3)n2)CC1 | -3 | 4 | 0 | -3 | -15
CCC(=O)Oc1ccc2c(c1)O/C(=C\c1ccco1)C2=O | -3 | 43* | 21 | -2 | 9
CN1CCC(Oc2ccccc2Sc2ccc(C(F)(F)F)cc2)CC1 | 4 | 52* | 13 | -6 | -58*
COc1ccc(CCNC(=O)CSc2cn(Cc3cccc(C)c3)c3ccccc23)cc1OC | -4 | 34* | 1 | 1 | 10
CCOCCCNC(=O)c1cnc2sc(N3CCCCCC3)nn2c1=O | 5 | 0 | 0 | -1 | -31*
C=CCSc1nnc(-c2cc3c(-c4ccccc4)nn(C)c3s2)n1C | 2 | 2 | 0 | -1 | -46*
N#Cc1c(C(F)(F)F)cc(-c2cccs2)nc1SCC(=O)Nc1cccc(Br)c1 | 15 | 184* | 30* | 4 | -16
Cc1ccc2c(c1)N(CC(=O)Nc1ccccc1C(F)(F)F)C(=O)c1cccnc1O2 | 11 | 1 | -1 | -4 | -10
C1CCC(Nc2nc3nonc3nc2N2CCSCC2)C1 | 32* | 4 | 0 | -8 | 0
COc1cc(/C=C2\SC(=S)N(C(C(=O)O)c3ccccc3)C2=O)ccc1O (stereo not given) | 0 | 82* | 50* | 13 | 16
CC(C)OCCCNc1ncnc2c1cnn2-c1ccccc1 | 33* | 0 | 0 | -2 | -37*
Cc1cc(Cl)ccc1NC(=O)CCCn1nc(C)c2c(C)n(-c3ccccc3)nc2c1=O | -6 | -2 | -1 | 2 | -32*
O=C(c1ccc2c(Cl)c3c(nc2c1)CCCC3)N1CCN(c2ccccc2F)CC1 | -1 | 3 | 1 | 1 | 5
CC1=C/C(=C\C=C(C#N)C#N)N(C)c2ccccc21 | -4 | 45* | 24 | -12 | -35*
Cc1cccc(CSCc2ccc(C(=O)NC3CCCC3)o2)c1 | -4 | 17 | 0 | -12 | -46*

High-throughput results (PubChem)
